Measurements from PubChem BioAssay AID588405 (Sanford-Burnham Center for Chemical Genomics, 2011).
The campaign covered roughly 360,000 compounds. About 6,200 (1.7%) were called active. This is one part of a sample in which actives are shown more often than they occur. Unmarked numbers belong to inactive results.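 How the source made its calls: active means inhibition of at least 50% at 20 µM; inactive means the rest.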

Test: inhibition of PEG-3 promoter activity – cell-based, HeLa, luciferase luminescence, primary screen (AID 588405)
Details: HeLa PEG-Prom luciferase reporter, overnight, at 20 µM, active compounds read high

Compared with O=C(NC1CCCC1)C(c1c(F)cccc1Cl)N(C(=O)c1csnn1)C1CC1 (configuration not stated), COc1cccc(NC(=O)C2(C)CCN2C(=O)CCC2CCCC2)c1 (configuration not stated) is lower in inhibition: 16.7% for the first, 9.97% for the second.

Compared with COC(=O)CC1=NN(c2ccccc2)C(=O)C1, CCc1nc2ccccc2c(C(=O)NCc2ccc(OC)cc2)c1C is higher in inhibition: 5.53% for the first, 16.9% for the second.

First: N#Cc1cccc(CN2CCC(=O)N([C@H](CO)c3ccccc3)CC2)c1
Second: CC(NC(=O)C(C)(C)C)C(c1cccs1)N1CCN(Cc2ccccc2)CC1 (configuration not stated)
The inhibition of the first is lower: -12.2% for the first, 3.48% for the second.

Going from CC(=O)c1cccc(-c2cnc3c(NC=O)cc(-c4ccccc4Oc4ccccc4)cn23)c1 to O=C(CNC(=O)OCc1ccccc1)Oc1cc2oc(=O)cc(-c3ccccc3)c2cc1Cl, the inhibition rises from 0.73% to 11.5%.

Going from CCCCN(C=O)c1c(CC)nc2c(OCCC3CCCCC3)cccn12 to CC(C)CCN1CCN(Cc2cn[nH]c2C2CCCCC2)CC1CCO (configuration not stated), the inhibition falls from 18.3% to 8.83%.

Going from CCOC(=O)C1(C)CCCN(C(=O)c2ccc(F)c(Cl)c2)C1 (configuration not stated) to CC1(C(=O)NS(=O)(=O)c2cccc(OC(F)F)c2)CCN1C(=O)COc1ccc(Cl)cc1 (configuration not stated), the inhibition falls from 8.51% to -1.93%.

First: O=C1N[C@@H](c2ccccc2)COC(=O)[C@H](Cc2ccc(F)cc2)C/C=C\C[C@@H]1CC(=O)N(CCO)Cc1ccccc1
Second: O=C1CCC/C=C/C[C@@H](CC(=O)N(CCO)Cc2ccccc2)C(=O)NC[C@H](c2ccccc2)O1
The inhibition of the first is higher: 24.9% for the first, -18.6% for the second.

Going from CCOC(=O)C1=CC[C@@H](c2ccccc2)N(S(=O)(=O)c2ccc(C)cc2)[C@H]1c1ccc(CC)cc1 to O=C(/C=C/[C@H]1O[C@@H](n2cnc3c(NC(=O)c4ccccc4)ncnc32)[C@H](O)[C@@H]1O)NCc1ccccc1, the inhibition falls from 13% to -2.88%.

Going from O=C(/C=C/c1ccc(OCc2c(F)cccc2Cl)cc1)N1CCOCC1 to COc1cc(CNCCN(C)C)ccc1OCc1c(F)cccc1Cl, the inhibition rises from -42.8% to 2.85%.

Cc1coc2c1c(C)cc1oc(=O)c(CC(=O)NCC(=O)N[C@H](C(=O)O)C(C)C)c(C)c12 showed an inhibition of -3.37%.

In the case of COC(=O)Cc1[nH]n(-c2nc3ccccc3s2)c(=O)c1C(C)=Nc1ccc(OC)cc1, the inhibition is reported as 89.1% (active).
With O=C1NC[C@@H](c2ccccc2)OC(=O)[C@H](Cc2ccc(F)cc2)CC/C=C/C[C@H]1CC(=O)N(CCO)Cc1ccccc1 the inhibition was 54.9% (active).
In the case of CN(C)CCCNC(=O)/C=C/c1ccc(OCc2c(F)cccc2Cl)cc1, the inhibition is reported as 70.2% (active).
